AC50 and outcome data for 21 molecules are collected here from PubChem BioAssay (EPA / NIEHS).

Results filed as inconclusive are left out. The source made the active and inactive calls. Rule for the calls, unless noted: active = hit-call score of the fitted dose curve at least 0.9, where 1 is the maximum; inactive = score below 0.9.

Read-out in test [1]: E-selectin (Homo sapiens) (UniProt P16581)
As to the kind of experiment: BSK_3C_Eselectin: BioMAP Diversity Plus: 3C Assay for Eselectin Biomarker Activity (AID 2283015).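 For outcome: cell surface E-selectin protein quantified by ELISA 24 h after dosing.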 The note with it: primary human endothelial cells (HUVEC); actives raise or lower the signal. The gist of the method:
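E-selectin ELISA readout, fitted bidirectionally relative to DMSO, taken 24 h post-dosing in HUVEC cultures of the 3C system. Overt cytotoxicity tracked with sulforhodamine B staining of parallel wells.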

Read-out in test [2]: Interleukin-1 alpha (IL1a), IL1A (gene 3552)
As to the kind of experiment: BSK_BE3C_IL1a: BioMAP Diversity Plus: BE3C Assay for Interleukin-1 alpha (IL1a) Biomarker Activity (AID 2283016). The note with it: primary human bronchial epithelial cells; actives raise or lower the signal. In outline:
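BE3C primary human bronchial epithelium; cpd 24 h; IL-1a by ELISA; bidirectional fit vs DMSO; parallel SRB (0.1% SRB, 10% TCA fix, 560 nm) for cytotoxicity.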

Read-out in test [3]: Monocyte Chemoattractant Protein-1 (MCP1), CCL2 (gene 6347)
As to the kind of experiment: BSK_3C_MCP1: BioMAP Diversity Plus: 3C Assay for Monocyte Chemoattractant Protein-1 (MCP1) Biomarker Activity (AID 2283017). The note with it: primary human endothelial cells (HUVEC); actives raise or lower the signal. The gist of the method:
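MCP-1 was measured by ELISA 24 h after dosing in primary HUVEC 3C cultures and fitted in both directions relative to DMSO; cytotoxicity was checked by SRB total-protein staining in parallel wells.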

Read-out in test [4]: Monocyte Chemoattractant Protein-1 (MCP1), CCL2 (gene 6347)
As to the kind of experiment: BSK_4H_MCP1: BioMAP Diversity Plus: 4H Assay for Monocyte Chemoattractant Protein-1 (MCP1) Biomarker Activity (AID 2283018). Particulars: primary human endothelial cells (HUVEC); actives raise or lower the signal. The gist of the method: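 ELISA read-out of MCP-1 from human vascular endothelial primary cells taken at 24 hours after compound exposure. Activity was fitted in both directions relative to DMSO, which served as negative control.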

Read-out in test [5]: Human Leukocyte Antigen - DR isotype (HLADR), HLA-DRA (gene 3122)
As to the kind of experiment: BSK_3C_HLADR: BioMAP Diversity Plus: 3C Assay for Human Leukocyte Antigen - DR isotype (HLADR) Biomarker Activity (AID 2283019).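 Note: ELISA of cell-surface HLA-DR on HUVEC 24 h after dosing.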 Particulars: primary human endothelial cells (HUVEC); actives raise or lower the signal. In outline: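 Bidirectional fitting against DMSO was applied to the HLA-DR ELISA signal from human umbilical vein endothelial cells, 24 h post-dose. Cytotoxicity came from parallel SRB total-protein staining; 3C proliferation was counted by SRB at 48 h.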

Read-out in test [6]: Interleukin-8 (IL8), CXCL8 (gene 3576)
As to the kind of experiment: BSK_3C_IL8: BioMAP Diversity Plus: 3C Assay for Interleukin-8 (IL8) Biomarker Activity (AID 2283020). Particulars: primary human endothelial cells (HUVEC); actives raise or lower the signal. In outline: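 ELISA read-out of IL-8 from human umbilical vein endothelium, measured 24 h after chemical dosing. Activity is expressed relative to DMSO negative control, with both increases and decreases fitted.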

Test [7] has as its target human Vitamin D Receptor (VDR), VDR (gene 7421) (UniProt P11473). As to the kind of experiment: ATG_VDR_TRANS: Attagene TRANS-FACTORIAL HepG2 Assay for human Vitamin D Receptor (VDR) (AID 2283022; active = hit-call score of the fitted dose curve at least 0.9, where 1 is the maximum). The gist of the method:
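Transactivation by an exogenous VDR-Gal4 chimera in transiently transfected HepG2 cells was measured as reporter transcript level 24 hours after chemical treatment. RT-PCR products were analysed by capillary electrophoresis and fitted in the positive direction relative to DMSO.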

Read-out in test [8]: Monokine induced gamma interferon (MIG), CXCL9 (gene 4283)
As to the kind of experiment: BSK_3C_MIG: BioMAP Diversity Plus: 3C Assay for Monokine induced gamma interferon (MIG) Biomarker Activity (AID 2283021).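 For AC50: MIG protein level measured by immunoassay in the treated endothelial cultures.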 Particulars: primary human endothelial cells (HUVEC); actives raise or lower the signal. In outline: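 Read-out is ELISA detection of MIG on human umbilical vein endothelial cells, taken 24 h after dosing. Gain or loss of signal was scored relative to DMSO controls using bidirectional curve fitting.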

A short description of test [9]: BSK_3C_SRB: Viability Assessment in the BioMAP Diversity Plus: 3C Assay (AID 2283023).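 Note: fitted both ways against DMSO so a hit may be signal rise or drop.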 Particulars: primary human endothelial cells (HUVEC). In outline:
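Cytotoxicity readout in parallel HUVEC 3C cultures: after 24 h compound exposure, cells fixed with 10% TCA, stained with 0.1% SRB and read at 560 nm. Gain or loss relative to DMSO fitted.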

Read-out in test [10]: Matrix Metallopeptidase 1 (MMP1), MMP1 (gene 4312)
As to the kind of experiment: BSK_BE3C_MMP1: BioMAP Diversity Plus: BE3C Assay for Matrix Metallopeptidase 1 (MMP1) Biomarker Activity (AID 2283024). The note with it: primary human bronchial epithelial cells; actives raise or lower the signal. The gist of the method: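 Human bronchial epithelial cells (BE3C system) exposed to compound for 24 h; MMP1 then quantified by ELISA. Activity was fitted in both directions relative to DMSO.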

human Vitamin D Receptor (VDR), VDR (gene 7421), sequence (P11473 whole entry, looked up, the tested form may be a part): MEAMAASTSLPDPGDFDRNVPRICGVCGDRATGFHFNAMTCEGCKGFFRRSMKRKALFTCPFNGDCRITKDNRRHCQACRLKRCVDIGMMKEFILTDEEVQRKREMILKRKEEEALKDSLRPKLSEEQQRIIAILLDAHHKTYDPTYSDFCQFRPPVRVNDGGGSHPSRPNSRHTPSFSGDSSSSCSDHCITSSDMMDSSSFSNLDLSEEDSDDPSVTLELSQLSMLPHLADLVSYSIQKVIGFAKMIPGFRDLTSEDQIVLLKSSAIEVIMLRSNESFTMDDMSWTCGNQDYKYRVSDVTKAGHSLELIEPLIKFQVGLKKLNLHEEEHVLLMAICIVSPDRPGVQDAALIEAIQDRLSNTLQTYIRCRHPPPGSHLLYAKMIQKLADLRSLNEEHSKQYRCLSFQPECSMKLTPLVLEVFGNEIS
E-selectin (Homo sapiens), sequence (P16581 whole entry, looked up): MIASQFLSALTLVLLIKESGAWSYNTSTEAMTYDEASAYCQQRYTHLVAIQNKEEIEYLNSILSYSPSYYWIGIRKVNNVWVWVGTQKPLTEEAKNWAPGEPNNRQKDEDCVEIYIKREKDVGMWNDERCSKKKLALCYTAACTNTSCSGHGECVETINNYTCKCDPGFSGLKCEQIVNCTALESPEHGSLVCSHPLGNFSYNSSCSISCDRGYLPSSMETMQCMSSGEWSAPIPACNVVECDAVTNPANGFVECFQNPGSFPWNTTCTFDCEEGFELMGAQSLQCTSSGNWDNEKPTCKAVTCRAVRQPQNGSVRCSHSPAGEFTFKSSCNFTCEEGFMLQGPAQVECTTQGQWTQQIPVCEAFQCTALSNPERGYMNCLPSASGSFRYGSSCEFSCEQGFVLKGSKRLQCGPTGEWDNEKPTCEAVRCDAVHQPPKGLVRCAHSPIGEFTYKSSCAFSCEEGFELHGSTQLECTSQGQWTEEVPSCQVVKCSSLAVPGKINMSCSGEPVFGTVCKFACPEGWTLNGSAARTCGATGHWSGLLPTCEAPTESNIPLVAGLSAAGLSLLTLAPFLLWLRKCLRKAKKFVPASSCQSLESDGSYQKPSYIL

For orientation: AC50 means the concentration at which the activity in the assay is half-maximal. Regarding `Cc1ccc(C(C)(C)C)c(O)c1`, the AC50 in test [1] was 34.5 µM (active); in [3] it was 34.7 µM (active). For the same molecule, the result in test [2], in [4], in test [5], in test [6] and in test [7] was inactive.

As for `O=C1O[C@H]([C@H](O)CO)C(O)=C1O`, the outcome in [1], in test [2], in [3], in test [4], in test [5] and in test [6] was inactive. For the same molecule, the outcome in test [8], in [9] and in test [10] was inactive.

On to `C/C=C/C=C/C(=O)O`, for which the result in test [1], in [2], in [3], in [4], in test [5] and in test [6] was inactive. Further, the outcome in [8] and in test [9] was inactive.

For `Nc1nc(Cl)nc2c1ncn2[C@H]1C[C@H](O)[C@@H](CO)O1`, the result in test [1], in test [2], in test [3], in test [4], in test [5] and in test [6] was inactive. The outcome in test [8] and in test [9] was inactive.

For the molecule `CCCCCCCC(=O)OC`, the result in test [1], in test [2], in [3], in [4], in test [5] and in [6] was inactive. Also, the result in test [7] and in test [9] was inactive.

As to `Cn1cnc2c1c(=O)[nH]c(=O)n2C`, the result in test [1], in test [2], in test [3], in test [4], in test [5] and in [6] was inactive. The outcome in test [8] and in test [9] was inactive.

Take `C/C=C/c1ccc(OC)cc1`: the result in test [1], in [2], in test [3], in test [4], in test [5] and in test [6] was inactive. Also, the result in [8] and in test [9] was inactive.

For `CCCCc1nc2cccnc2n1Cc1ccc(-c2ccccc2-c2nnn[nH]2)cc1`, the outcome in test [1], in [2], in test [3], in test [4], in test [5] and in [6] was inactive. Moreover, the result in [8] and in test [9] was inactive. The AC50 in test [10] is 6.21 µM (active).

On to `CCOCCOCCO`, for which the outcome in [1], in test [2], in [3], in test [4], in test [5] and in test [6] was inactive. The outcome in test [8] and in [9] was inactive.

With `CCCC(=O)O`, the outcome in test [1], in test [2], in [3], in [4], in [5] and in test [6] was inactive. Also, the result in [8], in [7] and in [10] was inactive.

As to `CCCCC(CC)CO` (stereo unspecified), the result in test [1], in test [2], in [3], in [4], in test [5] and in [6] was inactive. For the same molecule, the result in test [8], in test [7] and in test [10] was inactive.

With `CC(C)NCC(O)c1ccc(O)c(O)c1` (stereo unspecified), the result in test [1], in [2], in [3], in test [4], in [5] and in [6] was inactive. The outcome in test [8], in [9] and in test [10] was inactive.

As to `CO[C@@H]1COCC[C@@H]1N[C@@H]1CC[C@@](C(=O)N2CCc3ncc(C(F)(F)F)cc3C2)(C(C)C)C1`, the outcome in [1], in test [2], in [3], in test [4], in test [5] and in test [6] was inactive. The outcome in test [8], in [9] and in [10] was inactive.

In the case of `Cc1cc(SC2=C(O)C[C@@](CCc3ccc(N)cc3)(C(C)C)OC2=O)c(C(C)(C)C)cc1CO`, the result in test [1], in test [2], in [3], in test [4], in test [5] and in [6] was inactive. Besides, the result in [8], in test [7] and in [10] was inactive.

Turning to `CN(C)C(=O)NC1(c2ccccc2)CCN(CC[C@@]2(c3ccc(F)c(F)c3)CN(C(=O)c3ccccc3)CCO2)CC1`, the outcome in test [1], in test [2], in test [3], in test [4], in [5] and in [6] was inactive. For the same molecule, the call in test [7] and in test [9] was inactive.

For `CCCCCCCCCCCCCCOS(=O)(=O)O`, the outcome in [1], in test [3], in test [4], in test [5], in test [6] and in test [9] was inactive. Also, the AC50 in [2] was 28.1 µM (active); in test [10], 31.8 µM (active).

As for `Cc1c(C)c2c(c(C)c1O)CCC(C)(COc1ccc(CC3SC(=O)NC3=O)cc1)O2` (stereo unspecified), the AC50 was 30.3 µM (active) in test [1]; 29.3 µM (active) in [2]; 30.6 µM (active) in test [3]; 9.95 µM (active) in [4]; 20 µM (active) in test [6]; 34.2 µM (active) in [8]. Moreover, the AC50 in test [10] was 33.9 µM (active). Besides, the result in test [7] was inactive.

Consider `C=CCCCCCCCCCCCC`, for which the outcome in test [1], in [2], in test [3], in test [4], in [5] and in test [6] was inactive. In addition, the molecule was classed as inactive in test [7], in [9] and in test [10].

As for `O=C(O)CN(CC(=O)O)CC(=O)O`, the result in test [1], in test [2], in test [3], in [4], in test [5] and in test [6] was inactive. Besides, the outcome in test [7] and in [10] was inactive.

Turning to `CSc1ccc(Oc2ccc(S(N)(=O)=O)cc2CN(C)C)cc1C`, the result in test [1], in test [2], in test [3], in [4], in test [5] and in test [6] was inactive. Further, the call in test [7] and in [10] was inactive.

Regarding `CC(C)COC(=O)CCCCC(=O)OCC(C)C`, the outcome in test [1], in [2], in test [3], in [4], in test [5] and in test [6] was inactive. For the same molecule, the outcome in [7], in [9] and in test [10] was inactive.
